“And” between values parts separate entries of the source, which are not always exact repeats. Identical values can stand only once. Results filed as inconclusive are left out. Some compounds were tested as several samples or in several runs, with calls that do not always agree. The source made the active and inactive calls. Unless noted, calls come from the whole dose curve; as a rule, active = well fitted curve in the direction sought with a large enough effect in the repeat runs; inconclusive = weak or mixed curves; inactive = no such curve, though single readings can be large; an effect the other way counts as inactive or inconclusive.
Experiments:
[1] = target: Aryl hydrocarbon receptor (Homo sapiens) (UniProt P35869); test: qHTS assay to identify small molecule that activate the aryl hydrocarbon receptor (AhR) signaling pathway (AID 743085); note: nearly all actives have a fitted effect of over 15% in size; note: potency is the fitted concentration of half-maximal effect;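 for activation: HG2L7.5c1 human HepG2 liver cells with stably integrated DRE-driven firefly reporter; series mostly up to about 70 µM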
How it was run: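 24 h compound exposure, 37C, HepG2-derived HG2L7.5c1 cells with DRE-responsive luciferase. Readouts: fluorescence viability, then luminescence at room temperature after 30 min.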

[2] = qHTS assay to identify small molecule that activate the aryl hydrocarbon receptor (AhR) signaling pathway - cell viability counter screen (AID 743086); note: nearly all actives have a fitted effect of over 45% in size; note: potency is the fitted concentration of half-maximal effect
How it was run: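 HepG2-AhR-luc (HG2L7.5c1) cells, 4000/well, treated 24 h at 37 C with compound; viability measured as CellTiter-Fluor fluorescence after 30 min in the same wells as the luciferase read.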

[3] = target: Peroxisome proliferator-activated receptor gamma (Homo sapiens) (UniProt P37231); test: qHTS assay to identify small molecule antagonists of the peroxisome proliferator-activated receptor gamma (PPARg) signaling pathway (AID 743191; calls by dose curve; note: nearly all actives have a fitted effect of over 30% in size; note: potency is the fitted concentration of half-maximal effect)
How it was run: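 GeneBLAzer PPARg UAS-bla HEK293H cells, 5 h post-plating, exposed to compounds 17 h at 37C. LiveBLAzer B/G FRET substrate added for 1 h at room temperature; beta-lactamase reporter read by fluorescence intensity.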

[4] = qHTS assay for small molecule agonists of the antioxidant response element (ARE) signaling pathway - cell viability counter screen (AID 743203; calls by dose curve; note: nearly all actives have a fitted effect of over 55% in size; note: potency is the fitted concentration of half-maximal effect)
How it was run: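 Seeded at 2,000 cells/well, ARE-bla HepG2 cells were incubated 5 hrs before compound addition. After 16 hrs of treatment at 37C with 5% CO2, CellTiter-Glo reagent was added and luminescence read 30 min later.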

[5] = qHTS assay for small molecule activators of the heat shock response signaling pathway - cell viability counter screen (AID 743209); note: nearly all actives have a fitted effect of over 50% in size; note: potency is the fitted concentration of half-maximal effect
How it was run: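 First, HSE-bla HeLa cells were seeded at 1500 cells/well and kept overnight at 37 C. Next, compounds were pinned in and incubated 5 h. After the FRET substrate step, CellTiter-Glo was added and luminescence read 30 min later.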

[6] = qHTS assay for small molecule activators of the heat shock response signaling pathway (AID 743210; active = well fitted activation curve with a large enough effect in the signal ratio in the repeat runs, with a control signal flat, not every such curve was filed as active; the % refers to the signal ratio;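 note: HeLa cells with beta-lactamase reporter driven by heat shock elements; series mostly up to about 63 µM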)
How it was run: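 Quantitative high-throughput format using an engineered HeLa line in which heat shock response elements drive beta-lactamase; after 5 h with compound, cells received a B/G FRET substrate and fluorescence was read.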

[7] = qHTS assay to identify small molecule agonists of the peroxisome proliferator-activated receptor delta (PPARd) signaling pathway - cell viability counter screen (AID 743211); note: nearly all actives have a fitted effect of over 55% in size; note: potency is the fitted concentration of half-maximal effect
How it was run: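 Luminescent ATP viability assay (CellTiter-Glo, 30 min RT) in UAS-bla HEK293H cells carrying the PPAR delta reporter construct, 3000 cells/well, after a 17 h compound treatment at 37 C.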

[8] = target: Peroxisome proliferator-activated receptor delta (Homo sapiens) (UniProt Q03181); test: qHTS assay to identify small molecule agonists of the peroxisome proliferator-activated receptor delta (PPARd) signaling pathway (AID 743212; calls by dose curve)
How it was run: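 Quantitative high-throughput agonist screen in a HEK293H beta-lactamase reporter line under UAS control. Compounds in DMSO, at 37 C. Fluorescence read after 2 h with FRET substrate at room temperature.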

[9] = qHTS assay to identify small molecule antagonists of the peroxisome proliferator-activated receptor delta (PPARd) signaling pathway - cell viability counter screen (AID 743213); note: nearly all actives have a fitted effect of over 50% in size; note: potency is the fitted concentration of half-maximal effect
How it was run: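 Luminescence from CellTiter-Glo, added after the bla read and incubated 30 min at room temperature, gives viability of HEK293H PPARd-bla cells exposed to compounds for 17 h at 37 C with 300 nM L165041.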

[10] = target: Peroxisome proliferator-activated receptor delta (Homo sapiens) (UniProt Q03181); test: qHTS assay to identify small molecule antagonists of the peroxisome proliferator-activated receptor delta (PPARd) signaling pathway (AID 743215; active = well fitted inhibition curve with a large enough effect in the signal ratio in the repeat runs, not every such curve was filed as active; the % refers to the signal ratio;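 note: cells stimulated with agonist L165041 at 300 nM final during compound exposure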; note: potency is the fitted concentration of half-maximal effect)
How it was run: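 Inhibition of L165041-driven (300 nM final) PPARd signaling is scored in HEK293H UAS-bla cells. Exposure lasts 17 h at 37 C; beta-lactamase activity is then read by FRET substrate fluorescence after 2 h at room temperature.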

[11] = qHTS assay to identify small molecule agonists of the farnesoid-X-receptor (FXR) signaling pathway - cell viability counter screen (AID 743218); note: nearly all actives have a fitted effect of over 45% in size; note: potency is the fitted concentration of half-maximal effect
How it was run: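 Cytotoxicity counter-screen run in parallel, same wells: FXR-UAS-bla HEK 293T cells dosed 16 h at 37 C, viability read by CellTiter-Glo luminescence after 30 min at room temperature.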

[12] = qHTS assay to identify small molecule antagonists of the farnesoid-X-receptor (FXR) signaling pathway - cell viability counter screen (AID 743221; active = well fitted cell-killing curve with a large enough effect in the repeat runs, not every such curve was filed as active; note: nearly all actives have a fitted effect of over 50% in size; note: potency is the fitted concentration of half-maximal effect)
How it was run: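 In GeneBLAzer FXR-UAS-bla HEK 293T cells stimulated with 50 uM chenodeoxycholic acid (final), compounds acted for 16 h at 37 C. Viability was assessed afterwards by CellTiter-Glo luminescence.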

[13] = target: Vitamin D3 receptor (Homo sapiens) (UniProt P11473); test: qHTS assay to identify small molecule agonists of the vitamin D receptor (VDR) signaling pathway (AID 743222; calls by dose curve)
How it was run: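 Quantitative HTS agonist-mode screen: compounds in DMSO were pin-transferred onto VDR-bla cells and incubated 16 h at 37C, 5% CO2. Reporter activity was detected with LiveBLAzer B/G FRET substrate after 2 h at room temperature.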

[14] = target: Vitamin D3 receptor (Homo sapiens) (UniProt P11473); test: qHTS assay to identify small molecule antagonists of the vitamin D receptor (VDR) signaling pathway (AID 743223; active = well fitted inhibition curve with a large enough effect in the signal ratio in the repeat runs, not every such curve was filed as active; the % refers to the signal ratio)
How it was run: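 Agonist 1alpha,25-dihydroxyvitamin D3 (3 nM in well) was added with each compound to VDR-bla cells preincubated 4 h. Cells stood 16 h at 37C, then FRET substrate 2 h at room temperature; fluorescence intensity recorded.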

[15] = qHTS assay to identify small molecule antagonists of the peroxisome proliferator-activated receptor gamma (PPARg) signaling pathway - cell viability counter screen (AID 743194); details: Potency: co-treated with 50 nM rosiglitazone; note: nearly all actives have a fitted effect of over 55% in size; note: potency is the fitted concentration of half-maximal effect
How it was run: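 Cytotoxicity counter screen in PPARg-bla HEK293H cells, same wells as reporter assay. Compounds plus 50 nM rosiglitazone (final) for 17 h at 37 C, then viability read by CellTiter-Glo luminescence.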

[16] = qHTS assay for small molecule agonists of the antioxidant response element (ARE) signaling pathway (AID 743202; active = well fitted activation curve with a large enough effect in the signal ratio in the repeat runs, not every such curve was filed as active; the % refers to the signal ratio; note: potency is the fitted concentration of half-maximal effect)
How it was run: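 Agonist mode reporter screen: HepG2 cells with ARE-controlled beta-lactamase are incubated with test compounds for 16 h at 37 C, and beta-lactamase activity is measured as fluorescence of cleaved B/G FRET substrate.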

[17] = target: Bile acid receptor (Homo sapiens) (UniProt Q96RI1); test: qHTS assay to identify small molecule antagonists of the farnesoid-X-receptor (FXR) signaling pathway (AID 743217; active = well fitted inhibition curve with a large enough effect in the signal ratio in the repeat runs, not every such curve was filed as active; the % refers to the signal ratio)
How it was run: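 Antagonist mode against 50 uM (final) chenodeoxycholic acid stimulation in FXR-bla HEK 293T cells, 16 h at 37 °C. Inhibition detected as reduced beta-lactamase activity via LiveBLAzer B/G FRET fluorescence after 2 h at room temperature.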

[18] = target: Bile acid receptor (Homo sapiens) (UniProt Q96RI1); test: qHTS assay to identify small molecule agonists of the farnesoid-X-receptor (FXR) signaling pathway (AID 743220; active = well fitted activation curve with a large enough effect in the signal ratio in the repeat runs, not every such curve was filed as active; the % refers to the signal ratio)
How it was run: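 Beta-lactamase reporter under UAS control in GeneBLAzer FXR HEK 293T cells (5000/well) measured with LiveBLAzer FRET substrate after 2 h at room temperature. Compound exposure lasted 16 h at 37C.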

[19] = target: Peroxisome proliferator-activated receptor gamma (Homo sapiens) (UniProt P37231); test: qHTS assay to identify small molecule agonists of the peroxisome proliferator-activated receptor gamma (PPARg) signaling pathway (AID 743094; active = well fitted activation curve with a large enough effect in the signal ratio in the repeat runs, not every such curve was filed as active; the % refers to the signal ratio)
How it was run: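 Quantitative HTS agonist mode: stable HEK293H line with UAS-beta-lactamase reporter under PPARg control, 17 h compound exposure at 37C, fluorescence after 1 h FRET substrate loading at room temperature.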

[20] = qHTS assay to identify small molecule agonists of the vitamin D receptor (VDR) signaling pathway - cell viability counter screen (AID 743224); note: nearly all actives have a fitted effect of over 50% in size; note: potency is the fitted concentration of half-maximal effect
How it was run: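 Viability is measured in the same wells as the VDR-bla reporter assay: after 16 h compound treatment and 2 h substrate loading, CellTiter-Glo is added and luminescence read 30 min later.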

Measured: Potency

Chain of Vitamin D3 receptor (Homo sapiens) (P11473 whole entry, looked up): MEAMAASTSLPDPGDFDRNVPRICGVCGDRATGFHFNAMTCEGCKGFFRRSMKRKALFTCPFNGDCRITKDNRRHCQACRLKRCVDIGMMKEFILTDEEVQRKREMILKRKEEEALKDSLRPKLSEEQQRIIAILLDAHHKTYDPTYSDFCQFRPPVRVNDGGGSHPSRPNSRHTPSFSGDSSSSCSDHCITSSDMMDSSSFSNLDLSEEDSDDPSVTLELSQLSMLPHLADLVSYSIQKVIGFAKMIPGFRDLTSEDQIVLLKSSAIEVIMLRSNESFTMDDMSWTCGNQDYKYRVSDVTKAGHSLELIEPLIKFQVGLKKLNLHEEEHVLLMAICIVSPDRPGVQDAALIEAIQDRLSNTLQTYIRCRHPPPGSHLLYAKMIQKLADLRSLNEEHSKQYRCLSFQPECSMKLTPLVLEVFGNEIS
Chain of Aryl hydrocarbon receptor (Homo sapiens) (P35869 whole entry, looked up): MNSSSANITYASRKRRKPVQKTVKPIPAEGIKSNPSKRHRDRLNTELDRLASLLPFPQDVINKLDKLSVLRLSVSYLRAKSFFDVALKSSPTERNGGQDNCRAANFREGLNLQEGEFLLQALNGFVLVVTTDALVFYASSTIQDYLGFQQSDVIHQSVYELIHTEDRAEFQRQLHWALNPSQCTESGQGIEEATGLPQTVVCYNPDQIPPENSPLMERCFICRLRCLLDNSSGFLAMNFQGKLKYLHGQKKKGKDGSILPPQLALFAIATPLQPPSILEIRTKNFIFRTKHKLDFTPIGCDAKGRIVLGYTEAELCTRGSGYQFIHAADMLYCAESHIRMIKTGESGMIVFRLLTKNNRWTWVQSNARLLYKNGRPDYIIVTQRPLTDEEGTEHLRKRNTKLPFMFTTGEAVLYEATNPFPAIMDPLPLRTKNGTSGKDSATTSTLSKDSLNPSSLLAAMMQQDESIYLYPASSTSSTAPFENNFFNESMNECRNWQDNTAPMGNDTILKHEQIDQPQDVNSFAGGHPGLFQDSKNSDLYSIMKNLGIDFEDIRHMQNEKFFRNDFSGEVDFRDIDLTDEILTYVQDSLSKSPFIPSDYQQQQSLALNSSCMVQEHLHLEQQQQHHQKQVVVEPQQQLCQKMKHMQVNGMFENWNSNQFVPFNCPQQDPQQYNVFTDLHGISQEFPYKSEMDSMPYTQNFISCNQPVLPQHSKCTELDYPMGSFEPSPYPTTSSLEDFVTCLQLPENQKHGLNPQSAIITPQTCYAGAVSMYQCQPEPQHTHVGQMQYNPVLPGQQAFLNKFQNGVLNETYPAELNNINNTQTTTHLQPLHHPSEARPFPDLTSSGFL
Chain of Peroxisome proliferator-activated receptor delta (Homo sapiens) (Q03181 whole entry, looked up): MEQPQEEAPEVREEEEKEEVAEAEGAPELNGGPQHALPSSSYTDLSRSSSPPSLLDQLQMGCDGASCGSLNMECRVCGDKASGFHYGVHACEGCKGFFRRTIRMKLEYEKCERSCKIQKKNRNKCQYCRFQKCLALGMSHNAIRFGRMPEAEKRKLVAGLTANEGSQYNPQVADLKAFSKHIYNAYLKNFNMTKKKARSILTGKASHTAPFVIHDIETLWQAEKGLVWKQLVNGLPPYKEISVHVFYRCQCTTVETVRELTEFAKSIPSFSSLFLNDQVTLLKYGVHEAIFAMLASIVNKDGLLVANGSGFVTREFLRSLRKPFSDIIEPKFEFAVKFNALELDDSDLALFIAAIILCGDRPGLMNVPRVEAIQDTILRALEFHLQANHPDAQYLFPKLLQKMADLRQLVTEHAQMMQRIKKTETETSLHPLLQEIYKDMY
Chain of Bile acid receptor (Homo sapiens) (Q96RI1 whole entry, looked up): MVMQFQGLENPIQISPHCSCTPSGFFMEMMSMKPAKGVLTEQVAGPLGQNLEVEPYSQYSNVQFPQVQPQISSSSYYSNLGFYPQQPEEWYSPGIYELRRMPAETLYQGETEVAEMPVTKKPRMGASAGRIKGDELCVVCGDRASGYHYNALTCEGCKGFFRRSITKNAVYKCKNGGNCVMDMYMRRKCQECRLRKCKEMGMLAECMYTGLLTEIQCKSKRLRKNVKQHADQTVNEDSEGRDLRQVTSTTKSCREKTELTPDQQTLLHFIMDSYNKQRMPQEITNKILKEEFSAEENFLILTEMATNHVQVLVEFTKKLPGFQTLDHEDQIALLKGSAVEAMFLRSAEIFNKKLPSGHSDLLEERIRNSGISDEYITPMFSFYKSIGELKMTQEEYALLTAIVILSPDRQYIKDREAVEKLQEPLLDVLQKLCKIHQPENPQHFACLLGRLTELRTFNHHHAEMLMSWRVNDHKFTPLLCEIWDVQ
Chain of Peroxisome proliferator-activated receptor gamma (Homo sapiens) (P37231 whole entry, looked up): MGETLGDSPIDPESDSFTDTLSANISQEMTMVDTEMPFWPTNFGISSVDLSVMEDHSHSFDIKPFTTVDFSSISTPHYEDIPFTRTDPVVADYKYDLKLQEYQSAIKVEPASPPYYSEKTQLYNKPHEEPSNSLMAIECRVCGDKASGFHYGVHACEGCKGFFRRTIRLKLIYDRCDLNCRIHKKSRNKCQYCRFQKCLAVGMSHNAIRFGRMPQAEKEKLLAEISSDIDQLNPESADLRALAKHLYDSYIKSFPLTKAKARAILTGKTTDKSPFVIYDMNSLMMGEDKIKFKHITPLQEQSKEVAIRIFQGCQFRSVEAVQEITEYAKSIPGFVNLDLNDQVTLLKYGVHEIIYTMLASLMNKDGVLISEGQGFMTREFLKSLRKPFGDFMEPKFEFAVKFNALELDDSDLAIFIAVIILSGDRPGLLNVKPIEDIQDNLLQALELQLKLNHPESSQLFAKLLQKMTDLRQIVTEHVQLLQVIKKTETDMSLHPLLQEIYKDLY

C=CCN1C[C@H](C)N([C@H](c2ccc(C(=O)N(CC)CC)cc2)c2cccc(OC)c2)C[C@H]1C
not listed: [15] | [16] | [17] | [18] | [19] | [20]
inactive: all other assays above

CC(=O)NNc1ccccc1
inactive: [1] | [2] | [15] | [16] | [5] | [17] | [18] | [13] | [14]

Nc1c(Br)cc(Br)c2c1C(=O)c1ccccc1C2=O
active: [1] 7.25 µM
not listed: [3] | [5] | [11] | [15] | [16] | [17] | [18]
inactive: all other assays above

O=C(O)C(O)C(O)C(=O)O (stereo not given)
not listed: [3] | [6] | [10] | [13] | [14] | [15] | [19]
inactive: all other assays above

O=C(NC(=O)c1cc(F)c(F)cc1Cl)Nc1cc(F)ccc1N1CCC(C(=O)O)CC1
active: [3] 1.9 µM
not listed: [7] | [15] | [16] | [17] | [18] | [19]
inactive: all other assays above

O=C1c2ccccc2C(=O)N1SC(Cl)(Cl)Cl
inactive: [1] | [2] | [19] | [18]
active: [4] 60.3 µM and 13.7 µM | [9] 21.6 µM and 5.49 µM | [10] 19.5 µM | [11] 34.7 µM | [20] 19.2 µM and 6.92 µM

O=C(Cc1ccccc1)c1ccccc1
not listed: [3] | [7] | [10] | [19]
inactive: all other assays above

COC(=O)C1(O)c2ccccc2-c2ccccc21
inactive: [1] | [2] | [15] | [4] | [5] | [8] | [9] | [10] | [11] | [12] | [13]

Cc1cccc(C)c1NC1=NCCCS1
not listed: [3] | [5] | [15] | [16] | [17] | [18] | [19]
inactive: all other assays above

CC(Oc1cc(Cl)c(Cl)cc1Cl)C(=O)O (stereo not given)
inactive: [1] | [2] | [4] | [5] | [6] | [7] | [10] | [17] | [11] | [18] | [20]

CCCCCCCCCCCC[N+](C)(C)CCOc1ccccc1
active: [2] 68.6 µM | [4] 30.6 µM and 29.8 µM | [5] 34.7 µM | [7] 13.8 µM and 11.9 µM | [9] 17.4 µM | [11] 24.6 µM | [12] 49 µM
inactive: [1] | [13]

[Cl-].[Cl-].[Hg+2]
active: [2] 6.08 µM and 54.5 µM | [4] 19.2 µM and 12.2 µM | [5] 3.87 µM and 30.9 µM | [7] 1.73 µM and 2.19 µM | [9] 2.44 µM and 1.74 µM | [11] 2.74 µM and 9.77 µM | [12] 2.18 µM and 3.47 µM | [20] 773 nM and 1.1 µM
inactive: [1]

C=CC(C)(CCC=C(C)C)OC(=O)c1ccccc1N (stereo not given)
inactive: [1] | [2] | [16] | [4] | [6] | [7] | [9] | [11] | [12] | [13] | [14]

CC(Oc1cccc(Cl)c1)C(=O)O (stereo not given)
not listed: [2] | [4] | [11] | [12]
inactive: all other assays above

CN(C)c1ccc(N=O)cc1
inactive and 49 µM (active): [11]
inactive: [8] | [17] | [18] | [12] | [14]
active: [1] 21.8 µM and 21.7 µM | [2] 61.3 µM and 68.6 µM | [15] 49.1 µM and 34.7 µM | [5] 3.9 µM and 5.49 µM | [9] 43.6 µM | [10] 21.9 µM | [20] 19.6 µM and 43.6 µM
inactive and 54.5 µM (active): [4]

Cc1ncc(C[n+]2csc(CCO)c2C)c(N)n1
not listed: [3] | [6] | [7] | [8] | [10] | [17] | [18] | [19]
inactive: all other assays above

O=C(O)C(F)(F)C(F)(F)C(F)(F)C(F)(F)C(F)(F)C(F)(F)C(F)(F)C(F)(F)F
active: [4] 61.1 µM
inactive: [1] | [2] | [7] | [9] | [17] | [18] | [13] | [14]

C[C@]12C=CC3=C4CCC(=O)C=C4CC[C@H]3[C@@H]1CC[C@@H]2O
active: [16] 6.07 µM
inactive: [1] | [2] | [15] | [4] | [7] | [11] | [12]

CCCCCCCCP(=O)(O)O
not listed: [1] | [3] | [11] | [16] | [17] | [18] | [19]
inactive: all other assays above

CCOC(=O)c1cn2nc(OP(=S)(OCC)OCC)cc2nc1C
inactive: [2] | [15] | [4] | [7] | [8] | [9] | [10] | [11] | [18] | [12] | [20]

Reference: PubChem BioAssay (Tox21)
